Here are results for three compounds from PubChem BioAssay (NCATS).

Structures are written as SMILES. Active and inactive are the calls of the source. No rule for the calls is given here.
Potency is read from the fitted curve at half-maximal effect.

The first test is described as follows: Immunotoxin (HA22) sensitization/mitigation study. Vehicle arm (PBS) (AID 1159510). To be noted: cancer cells viability with PBS vehicle (HA22 study); series mostly up to 46.1 µM.
Turning to `CC(C)C[C@H](NC(=O)[C@H](Cc1ccccc1)NC(=O)c1cnccn1)B(O)O`, the Potency is 3.7 nM (active).

For the compound `CC[C@@]1(O)C(=O)OCc2c1cc1n(c2=O)Cc2cc3c(CN(C)C)c(O)ccc3nc2-1`, the Potency is 11.8 nM (active).

Consider `CC(=O)O[C@@]12CO[C@@H]1C[C@H](O)[C@@]1(C)C(=O)[C@H](O)C3=C(C)[C@@H](OC(=O)[C@H](O)[C@@H](NC(=O)OC(C)(C)C)c4ccccc4)C[C@@](O)([C@@H](OC(=O)c4ccccc4)[C@H]21)C3(C)C`, for which the Potency result is “inactive”.

A further test in a line: Immunotoxin (SS1P) sensitization/mitigation study. Vehicle arm (DMEM) (AID 1159513). The settings on record: cell viability with vehicle (DMEM); series mostly up to 46.1 µM.
As for `CC(C)C[C@H](NC(=O)[C@H](Cc1ccccc1)NC(=O)c1cnccn1)B(O)O`, the Potency was 14.8 nM (active).

On to `CC[C@@]1(O)C(=O)OCc2c1cc1n(c2=O)Cc2cc3c(CN(C)C)c(O)ccc3nc2-1`, for which the Potency was 5900 nM (active).

As to `CC(=O)O[C@@]12CO[C@@H]1C[C@H](O)[C@@]1(C)C(=O)[C@H](O)C3=C(C)[C@@H](OC(=O)[C@H](O)[C@@H](NC(=O)OC(C)(C)C)c4ccccc4)C[C@@](O)([C@@H](OC(=O)c4ccccc4)[C@H]21)C3(C)C`, the Potency result is “inactive”.
